According to PubChem BioAssay (NCI):
About 83,000 compounds went through this panel and 20% of them were active in at least one assay; those are over-represented in the sample as a whole.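 A percent growth of 40 corresponds to 60% growth inhibition; 0 means no net growth; -100 means all cells died. Active threshold: below 10.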 Activity calls are given as the source filed them.

Each compound was assayed on HL-60(TB) leukemia (assay: NCI-60 one-dose screen, 48 h (100 = growth as untreated, 0 = no growth, -100 = all killed)). Settings: 10 µM unless noted.
With COc1cc(C2CC(c3cc(OC)c(OC)c(OC)c3)=NN2C(C)=O)ccc1OCc1ccccc1 (configuration not stated) the growth was 21.5% (inactive).
COc1ccc(/C=C/c2nc3ccccc3c(=O)n2CC(=O)Nc2ccc(OC)cc2)cc1 was tested, and the growth was 82% (inactive).
CC(=O)Nc1ccc(-n2cnc3cc(-c4ccc(O)cc4)ccc32)cc1C was tested, and the growth was 26.6% (inactive).
In the case of CN1C(=O)/C(=C\C(=O)c2cc3ccccc3oc2=O)c2ccccc21, the growth is reported as 79.3% (inactive).
With COc1ccc(-c2nc(SC(C)C)nc(NCCc3c[nH]c4ccccc34)c2C#N)cc1 the growth was 31.6% (inactive).
In the case of COc1ccc(-c2c(Nn3cnnn3)no[n+]2[O-])cc1, the growth is reported as 38.8% (inactive).
With Cc1ccc2nc(-c3ccc(-c4nnc(SCC(=O)Nc5ccc(Br)cc5)o4)cc3)[nH]c2c1 the growth was 55.6% (inactive).
In the case of C=C1CCC2C3(C)COC(c4c(F)cccc4F)OC3CCC2(C)C1CC(O)C1=CCOC1=O (configuration not stated), the growth is reported as 81.6% (inactive).
With COc1cnc2c(c1)C(=O)c1c-2n(CCCNC(C)C)c(=O)c2cc(OC)c(OC)cc12 the growth was 62.8% (inactive).
In the case of CC[C@]12C=CCN3CC[C@]4(C(=C(C(=O)OC)C1)Nc1cc(OC)c([C@@H]5[C@H]6O[C@H]6[C@@]6(CC)CC(C(=O)OC)=C7Nc8cc(O)ccc8[C@@]78CCN5[C@@H]68)cc14)[C@@H]32, the growth is reported as -44.4% (active).
For CC(=O)Nc1ccc(-n2cnc3cc(-c4ccc(O)cc4)ccc32)cc1C(F)(F)F, the growth was 4.45% (active).
Cc1ccc(-c2cc(C(=O)N=Nc3c(O)[nH]c4ccccc34)c3ccccc3n2)cc1 was tested, and the growth was 28.2% (inactive).
